Results on eight compounds are retold here after PubChem BioAssay (NCI).

Assay in all cases: NCI-60 one-dose screen, 48 h (100 = growth as untreated, 0 = no growth, -100 = all killed)
The subject of assay [1] is SK-MEL-2 melanoma. As to conditions: 10 µM unless noted.
Assay [2] deals with EKVX NSCLC. As to conditions: 10 µM unless noted.
For assay [3], the system named is SN12C renal. The settings on record: 10 µM unless noted.
In assay [4] the test system is UO-31 renal. As to conditions: 10 µM unless noted.
In assay [5] the test system is TK-10 renal. As to conditions: 10 µM unless noted.
Assay [6] has as its system ACHN renal. The settings on record: 10 µM unless noted.
Assay [7] concerns CAKI-1 renal. The settings on record: 10 µM.
In assay [8] the test system is A498 renal. As to conditions: 10 µM unless noted.
Assay [9] deals with CCRF-CEM leukemia. As to conditions: 10 µM unless noted.
Assay [10] deals with MOLT-4 leukemia. As to conditions: 10 µM unless noted.
Assay [11] has as its system SR leukemia. As to conditions: 10 µM unless noted.
Assay [12] relates to RPMI-8226 leukemia. As to conditions: 10 µM unless noted.
Assay [13] deals with OVCAR-8 ovarian. As to conditions: 10 µM unless noted.
The subject of assay [14] is OVCAR-5 ovarian. The settings on record: 10 µM unless noted.
Assay [15] relates to OVCAR-4 ovarian. As to conditions: 10 µM unless noted.
For assay [16], the system named is SK-OV-3 ovarian. As to conditions: 10 µM unless noted.
For assay [17], the system named is HS 578T breast. The settings on record: 10 µM unless noted.
Assay [18] relates to NCI/ADR-RES ovarian. As to conditions: 10 µM unless noted.
Assay [19] relates to IGROV1 ovarian. As to conditions: 10 µM unless noted.
Assay [20] has as its system OVCAR-3 ovarian. The settings on record: 10 µM unless noted.

The structures appear in SMILES notation. About 83,000 compounds went through this panel and 20% of them were active in at least one assay; those are over-represented in the sample as a whole.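 Percent growth is the endpoint: 0 to 100 indicates growth inhibition (40 means 60% inhibition), 0 means no net growth, and negative values indicate cell death.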 Values without a mark were called inactive. Active and inactive are the calls of the source. The calls were made as follows: active = growth percent below 10; inactive = the rest.

As to `NS(=O)(=O)Oc1ccc2nc(Nc3ccc(F)c(F)c3)ccc2c1`, the growth in [1] is 116%; in assay [2], 93.4%; in assay [3] it was 88%; in assay [4], 73.3%; in assay [5] it was 118%; in [6], 85.8%. Also, the growth is 76.7% in assay [7]; 74.5% in assay [8]; 67.8% in assay [9]; 67% in assay [10]; 60.5% in [11]; 86.7% in assay [12]. Further, the growth is 96.1% in [13]; 91.6% in assay [14]; 88.9% in assay [15]; 111% in [16]; 104% in [17]; 94.6% in assay [18].

As for `COc1cc(/C=C/C(=O)c2ccc(N3CCN(C)CC3)cc2)ccc1F`, the growth in assay [1] was 115%; in assay [2], 88.4%; in [3], 81.2%; in assay [4], 56.5%; in assay [5], 124%; in [6] it was 79%. In addition, the growth in assay [7] was 63.6%; in [8], 98.7%; in assay [9] it was 53.8%; in assay [10], 88.5%; in [11], 28.3%; in assay [13], 88.9%. Further, the growth is 81.6% in assay [14]; 75.9% in assay [15]; 99.3% in assay [16]; 56.6% in assay [19]; 104% in assay [17]; 82.8% in assay [18].

Take `Cc1ccc(-c2cc(-c3cccc4ccccc34)n3c(n2)nc2ccccc23)cc1`: the growth in [1] is 105%; in [2] it was 78.7%; in assay [3], 61.2%; in assay [4], 37.9%; in assay [5], 69.1%; in [6] it was 24.8%. Moreover, the growth in [7] is 23.1%; in assay [8], 52.5%; in assay [9], 37.5%; in [10], 4.63% (active); in assay [12], 65.2%; in [13], 58.4%. The growth is 92.7% in assay [14]; 79.6% in [15]; 100% in assay [16]; 59.5% in [19]; 56.5% in [17]; 67.7% in assay [18].

For the compound `COC(=O)[C@@]1(C)CC[C@]2(C)CC[C@]3(C)C(=CC(=O)[C@@H]4[C@@]5(C)Cc6c(n(CC#CCN7CCN(C)CC7)c7ccccc67)C(C)(C)[C@@H]5CC[C@]43C)[C@@H]2C1`, the growth in [1] was 101%; in assay [2] it was 92.4%; in assay [3] it was 73.5%; in assay [4] it was 65.7%; in [5], 119%; in assay [6], 89.4%. For the same compound, the growth in [7] was 64.7%; in [8], 112%; in assay [9], 48%; in assay [10], 16.9%; in [12], 69.5%; in assay [13], 93.8%. The growth in [14] was 86.7%; in [15], 89.7%; in assay [16] it was 122%; in [19], 89%; in assay [17], 88.1%; in assay [18] it was 86.5%.

As to `O=S(=O)(Nc1cc(Cl)c(F)c(Cl)c1)c1ccc(-c2cnc(C3CC3)o2)cc1`, the growth in assay [1] was 51.9%; in assay [2] it was 47.6%; in [3], 48.7%; in [4], 56.8%; in assay [5] it was 72.5%; in assay [6], 49.4%. The growth in assay [7] was 12%; in assay [8], 15.5%; in [9], 20.7%; in assay [10], 38%; in [11], 36%; in [13] it was 44.5%. Also, the growth in [14] is 48.4%; in assay [15], 58.3%; in [16], 72.8%; in assay [19] it was 43.5%; in assay [20] it was 15.4%; in [18], 26.8%.

As for `C=C(C)[C@@H]1CC[C@]2(C)[C@H](CC=C3[C@@H]4CC(C)(C)CC[C@]4(C(=O)NCC#CCN4CCN(C)CC4)CC[C@]32C)[C@@]1(C)CCC#N`, the growth in assay [1] is 94%; in [2] it was 81.6%; in [3], 76%; in assay [4] it was 60%; in assay [5], 83.9%; in assay [6] it was 78.5%. In addition, the growth is 30.7% in [7]; 84.1% in assay [8]; 48.9% in assay [9]; 19% in assay [10]; 42.4% in [12]; 85.9% in assay [13]. Also, the growth in assay [14] was 89.8%; in assay [15] it was 70.6%; in assay [16], 94.5%; in assay [19], 54.3%; in [17] it was 71.7%; in assay [18], 62.5%.

In the case of `O=S(=O)(Nc1ccc(-c2nc(-c3cccc(O)c3)c(-c3ccnc(Br)c3)[nH]2)cc1)c1ccccc1`, the growth in [1] was 23.5%; in [2], 53.3%; in assay [3], 44.3%; in assay [4], 24.7%; in assay [5] it was 55.7%; in [6] it was 28.4%. Also, the growth in assay [7] is 25.6%; in assay [8], 49.4%; in assay [9] it was -2.56% (active); in assay [10], -20.9% (active); in assay [11], -9.8% (active); in [13] it was 9.98% (active). In addition, the growth in [14] is 64.6%; in assay [15] it was 9.17% (active); in assay [16], 54.7%; in assay [19], 42.1%; in assay [20] it was 32.1%; in assay [18], 61.1%.

Regarding `N#C/C(=C\c1ccc(-c2ccc(F)cc2)o1)C(=O)Nc1ncc(Cc2ccc(Cl)cc2Cl)s1`, the growth in assay [1] is 68.9%; in [2] it was 9.87% (active); in assay [3], -37.5% (active); in [4], 2.72% (active); in assay [5], -4.43% (active); in assay [6], 8.96% (active). For the same compound, the growth was 14.2% in [7]; 72.1% in assay [8]; 4.62% (active) in [9]; 30.8% in [10]; 25.3% in [12]; 6.14% (active) in assay [13]. Besides, the growth was 26% in [14]; -40.3% (active) in [15]; 107% in assay [16]; -1.72% (active) in assay [19]; 10.7% in assay [17]; 6.32% (active) in assay [18].
